The results in this text go back to the OligoGym collection.
Further: reference of the scale not given here.

In the first assay the target is GYG1. The assay is described as follows: pooled miR-30 sensor sort-seq; sequence = guide strand. The note with it: shRNA.
TCTAGCAACTGTAACAGACTTT: the sensor-assay potency score (higher = more potent) was -0.0429.

TTACTGTACACAGAAAACTGGT had a sensor-assay potency score (higher = more potent) of -0.292.

As for TACTGTGTAAGCGACCAGCAGT, the sensor-assay potency score (higher = more potent) is -0.399.

The sequence TTACATATGAGCAGGTGTCTTT registered a sensor-assay potency score (higher = more potent) of -0.417.

Turning to TACAGAACTGAACAAAAGCATT, the sensor-assay potency score (higher = more potent) was -1.48.

For the sequence TTTAAGAACTGATACAGCCATC, the sensor-assay potency score (higher = more potent) was -1.1.

On to TTGCTCAGAAGCAAGATGCAAC, for which the sensor-assay potency score (higher = more potent) was -0.936.

As for TTGAAGCAGAGGTAAAACGTTG, the sensor-assay potency score (higher = more potent) is -0.811.

In turn, TAACCATCAGAGAACACACTGC gave a sensor-assay potency score (higher = more potent) of 0.344.

On to TTAATATCTTGAGTTTCCCTTA, for which the sensor-assay potency score (higher = more potent) was -0.312.

Regarding TTTAATGAAAACCTCTAGCAAC, the sensor-assay potency score (higher = more potent) is -1.05.

Take TAACAGACTTTTCTCAACCCAG: the sensor-assay potency score (higher = more potent) is -0.49.

The target of another assay is H2AFZ. The description is as above. Conditions: shRNA.
As to ATAATGTCTGTACAAAACCAAA, the sensor-assay potency score (higher = more potent) is -1.91.

Sequence TTTGTCTTGGCCTTTCCGGAGT showed a sensor-assay potency score (higher = more potent) of -0.897.

Sequence TTAAACTTCCAACTTGCTCAAA yielded a sensor-assay potency score (higher = more potent) of -1.

TTTGAAGCCACAGTAACACTTA gave a sensor-assay potency score (higher = more potent) of 0.62.

Turning to TTTAGGTGTCGATGAATACGGC, the sensor-assay potency score (higher = more potent) was -0.619.

Regarding TTGAACTTATCCACCAGAGTGG, the sensor-assay potency score (higher = more potent) was -0.27.

Take TAAACTTCCAACTTGCTCAAAT: the sensor-assay potency score (higher = more potent) was -0.831.

TTTACCTTTAAGTCTTTTGATG: the sensor-assay potency score (higher = more potent) is -0.972.

TAGATTTTAGGTGTCGATGAAT had a sensor-assay potency score (higher = more potent) of -1.16.

With TTAGGTGTCGATGAATACGGCC, the sensor-assay potency score (higher = more potent) was -0.494.

Sequence TAGCAAGTTGCAAGTGACGAGG showed a sensor-assay potency score (higher = more potent) of -0.877.
